Test results published in PubChem BioAssay.
Several values for one entry are separate records, joined by “and”; a condition that tells them apart may be missing. Equal values may be shown once. Activity calls are given as the source filed them. Unless noted, the rule behind the calls is not given here.

Key:
[1] = P. berghei load reduction in hepatocytes – cell-based, HepG2, luciferase luminescence, HepG2 viability, primary screen (AID 624349; in the data active = parasite load remaining mostly below about 12%, no sharp cut-off; inactive = mostly above about 10%;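 note: 100% = mean of DMSO negative control wells on the same plate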); conditions: P. berghei liver stage in HepG2, luciferase luminescence, concentration not given here; parasite load remaining: stronger effect = lower value; viability: measured here: HepG2 viability without parasites
[2] = test system: Hepatitis C virus NS3 helicase; assay: blockers of NS3h binding to ssDNA – biochemical, fluorescence polarization, LOPAC1280 library, primary screen (AID 687035; in the data active = inhibition above about 37%); conditions: Purified HCV NS3 helicase, Cy5-dT15 ssDNA binding fluorescence polarization; stronger effect = higher value; concentration not given here
[3] = compounds altering Cy5-DNA-NS3h complex signal – biochemical, LOPAC1280, artefact control for HCV NS3 helicase inhibitor project (AID 687037); conditions: Cy5-DNA-NS3h complex fluorescence interference counterscreen
[4] = Wnt pathway potentiators raising nuclear beta-catenin – imaging, WNT3A-conditioned medium, mouse C2C12, NPC library, primary screen (AID 1117326; in the data active = nuclear beta-catenin stimulation mostly above about 4.2%, no sharp cut-off; inactive = mostly below about 10%); conditions: stronger effect = higher value
[5] = stimulators of insulin release from INS-1E, primary screen, cell-based, 5 mM glucose, NPC library (AID 1117329;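 active = compound raises insulin release from rat beta cells at 5 mM glucose, no numeric limit stated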); conditions: rat INS-1E insulin secretion, at 10 µM, stronger effect = higher value
[6] = growth inhibition of GSK3B-pretreated HCT116 cells – cell-based, CellTiter-Glo, 0.2 to 20 µM (AID 1117336;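 active = compounds lowering colon cancer cell viability after pretreatment blocking the GSK3B kinase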); conditions: HCT116 viability after GSK3B inhibitor, at 20 µM, stronger effect = higher value
[7] = inhibition of endothelial tube formation, primary screen, imaging, VEGF stimulated, CD31 staining, tube area, NPC library (AID 1117340;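 active = compound that reduces growth-factor-driven endothelial tube area in a mixed cell culture, no cutoff stated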); conditions: VEGF-stimulated ADSC/ECFC co-culture, at 10 µM, stronger effect = higher value
[8] = GLP1 release stimulators, primary, NCI-H716, NPC library (AID 1117341;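 active = compound raises GLP1 secretion from the human gut endocrine cells, with no numeric limit stated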); conditions: NCI-H716 cells, at 10 µM, stronger effect = higher value
[9] = HCT116 colon cancer cell growth inhibition, primary screen, CellTiter-Glo luminescence, NPC library (AID 1117342;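 active = compounds that lower survival of HCT116 colon cancer cells in the luminescence readout, no numeric limit stated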); conditions: at 20 µM (top of the series)
[10] = reduced SW480 viability measured with CellTiter-Glo, NPC library, primary (AID 1117343;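 active = compounds that lower viability of the colon cancer cells in the luminescence readout, with no numeric limit stated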); conditions: CellTiter-Glo luminescence; at 20 µM (top of the series) unless noted
[11] = NPC library primary testing for decreased DLD-1 cell viability via CellTiter-Glo (AID 1117346;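 active = compounds that lower survival of DLD-1 colon cancer cells in the luminescence readout, no cutoff given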); conditions: DLD-1 viability, CellTiter-Glo luminescence; at 20 µM (top of the series)
[12] = viability loss with induced miR-34 in A549 – imaging, A549 dox-inducible miR-34, nuclei and caspase counts, primary screen (AID 1347080;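 active = compounds whose cell count with miR-34 switched on is under 0.7 times the count with it off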); conditions: A549 miR-34 inducible, Hoechst nuclei count, 48 h
[13] = blockers of cellular phospholipid synthesis – cell-based, LOPAC library, screen 4, primary screen (AID 1347384); conditions: animal cells, phospholipid biosynthesis inhibition screen; at 10 µM
[14] = MELAS cybrid and Rieske KO viability enhancers – cell-based, MELAS cybrids, Rieske KO mouse fibroblasts, CellTiter-Glo, primary screen (AID 1508586;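 active = mean z-score across replicates of 1.96 or higher in either the MELAS or the Rieske mutant cell line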;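 note: z relative to plate mean and SD of compound and empty wells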); conditions: low glucose
[15] = galactose survival enhancers in mitochondrial complex I cybrids – cell-based, galactose medium, ATP luminescence, primary screen (AID 1645843;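 active = z-score of at least 1.8 in each of two replicates, scored against plate mean and spread of sample wells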;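 note: positive z means more ATP and so rescue of galactose-driven cybrid death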); conditions: complex I mutant cybrid cells, 72 h, stronger effect = higher value
[16] = biological target: NAD(+) hydrolase SARM1 (Homo sapiens) (UniProt Q6SZW1); assay: blocking NAD cleavage by SARM1 SAM-TIR – cell lysate, NAD-Glo luminescence (AID 1508614;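 active = compound whose remaining NAD level is above about 45 nM, limit read from the data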;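 note: higher remaining NAD means stronger inhibition of SARM1 NADase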); conditions: SAM-TIR HEK293T lysate NADase, at 1 µM, stronger effect = higher value
[17] = stronger effect = lower value, cell number ratio, induced over uninduced
[18] = measured here: relative caspase fold change +Dox/-Dox
[19] = measured here: total cells with miR-34 induction, stronger effect = lower value
[20] = measured here: total cells without miR-34 induction
[21] = MELAS cybrid survival, CellTiter-Glo 48 h, stronger effect = higher value
[22] = Rieske KO mouse fibroblast survival, CellTiter-Glo 72 h

Chain of NAD(+) hydrolase SARM1 (Homo sapiens) (Q6SZW1 whole entry, looked up): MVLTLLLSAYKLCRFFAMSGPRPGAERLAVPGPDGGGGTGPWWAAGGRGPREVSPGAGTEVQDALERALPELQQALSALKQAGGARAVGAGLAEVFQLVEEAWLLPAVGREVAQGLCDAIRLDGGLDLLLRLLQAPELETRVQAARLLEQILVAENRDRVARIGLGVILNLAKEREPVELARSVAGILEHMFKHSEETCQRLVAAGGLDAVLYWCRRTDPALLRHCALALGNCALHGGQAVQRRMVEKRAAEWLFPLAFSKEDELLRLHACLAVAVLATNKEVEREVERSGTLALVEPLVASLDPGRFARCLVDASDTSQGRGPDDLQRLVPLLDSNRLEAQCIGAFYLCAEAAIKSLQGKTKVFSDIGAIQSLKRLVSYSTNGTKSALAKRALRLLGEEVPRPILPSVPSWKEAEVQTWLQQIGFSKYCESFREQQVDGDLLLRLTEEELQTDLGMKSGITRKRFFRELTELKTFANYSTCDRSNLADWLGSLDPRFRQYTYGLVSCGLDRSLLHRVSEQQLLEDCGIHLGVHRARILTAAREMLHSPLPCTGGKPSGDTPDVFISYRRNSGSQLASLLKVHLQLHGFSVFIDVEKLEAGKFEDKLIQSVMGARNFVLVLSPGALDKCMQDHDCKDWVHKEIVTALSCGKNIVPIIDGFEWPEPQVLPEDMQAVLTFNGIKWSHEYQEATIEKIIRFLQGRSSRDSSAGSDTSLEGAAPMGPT

In the case of C[N+](C)(C)CCOC(=O)CCC(=O)OCC[N+](C)(C)C, the parasite load remaining [1] is reported as 28% (inactive), the viability [1] is reported as 74.5% and the inhibition [2] is reported as 2% (inactive). For the same compound, the fluorescence ratio (interference) [3] was 1 (inactive), the nuclear beta-catenin stimulation ([4]; at 10 µM) was 0.2% (inactive) and the nuclear beta-catenin stimulation ([4]; stimulation, at 2 µM) was 1.4%. The insulin secretion stimulation [5] was 0.95% (inactive), the viability decrease [6] was 14% (inactive) and the tube area decrease [7] was -17.3% (inactive). For the same compound, the GLP1 secretion stimulation [8] was 3.2% (inactive), the inhibition of viability [9] was 3.4% (inactive) and the viability decrease (inhibition) [10] was -16.3% (inactive). The viability decrease (inhibition) [11] was 3.4% (inactive), the fold change [12, 17] was 0.999 (inactive) and 0.895 (inactive) and the fold change [12, 18] was 1.13 and 1.62. The cell count [12, 19] was 9370 and 9270, the cell count [12, 20] was 9380 and 10400 and the outcome [13] was “inactive”. The z-score [14, 21] was -0.659 (inactive), the z-score [14, 22] was -1.43 and the z-score [15] was 0.34 (inactive) and -0.11 (inactive).

In the case of O=C(O)CP(=O)(O)O, the inhibition [2] is reported as -3% (inactive), the fluorescence ratio (interference) [3] is reported as 0.9 (inactive) and the nuclear beta-catenin stimulation ([4]; at 10 µM) is reported as 4.8% (inactive). The nuclear beta-catenin stimulation ([4]; stimulation, at 2 µM) was 3.8%, the insulin secretion stimulation [5] was 0.7% (inactive) and the viability decrease [6] was -14.8% (inactive). The tube area decrease [7] was -4.7% (inactive), the GLP1 secretion stimulation [8] was 0.3% (inactive) and the inhibition of viability [9] was -1.37% (inactive). The viability decrease (inhibition) [10] was 10.9% (inactive), the viability decrease (inhibition) [11] was -7.2% (inactive) and the fold change [12, 17] was 0.969 (inactive). The fold change [12, 18] was 1.06, the cell count [12, 19] was 9620 and the cell count [12, 20] was 9930. The outcome [13] was “inactive” and the z-score [15] was 1.15 (inactive).

With CCCCCCCCCCCCCCCCO the nuclear beta-catenin stimulation ([4]; at 10 µM) was -0.4% (inactive), the nuclear beta-catenin stimulation ([4]; stimulation, at 2 µM) was 0.7% and the insulin secretion stimulation [5] was -0.5% (inactive). For the same compound, the viability decrease [6] was -1.35% (inactive), the tube area decrease [7] was -0.9% (inactive) and the GLP1 secretion stimulation [8] was -3.8% (inactive). For the same compound, the inhibition of viability [9] was -2.3% (inactive), the viability decrease (inhibition) [10] was 21.5% (inactive) and the viability decrease (inhibition) [11] was 5.6% (inactive). The fold change [12, 17] was 0.9 (inactive), the fold change [12, 18] was 0.439 and the cell count [12, 19] was 8310. For the same compound, the cell count [12, 20] was 9230, the z-score [14, 21] was -0.285 (inactive) and the z-score [14, 22] was -0.121.

With Cc1nc2c([nH]1)c(=O)n(C)c(=O)n2Cc1ccco1 the parasite load remaining [1] was 89.1% (inactive), the viability [1] was 184% and the inhibition [2] was -1% (inactive). The fluorescence ratio (interference) [3] was 1 (inactive), the nuclear beta-catenin stimulation ([4]; at 10 µM) was -1.1% (inactive) and the nuclear beta-catenin stimulation ([4]; stimulation, at 2 µM) was -0.9%. For the same compound, the insulin secretion stimulation [5] was 5.4% (inactive), the viability decrease [6] was 4.7% (inactive) and the tube area decrease [7] was -13.8% (inactive). For the same compound, the GLP1 secretion stimulation [8] was 2.9% (inactive), the inhibition of viability [9] was 4.7% (inactive) and the viability decrease (inhibition) [10] was 11.9% (inactive). The viability decrease (inhibition) [11] was 11.1% (inactive), the fold change [12, 17] was 0.936 (inactive) and 0.904 (inactive) and the fold change [12, 18] was 1.31 and 1.1. The cell count [12, 19] was 10100 and 8410, the cell count [12, 20] was 10800 and 9310 and the outcome [13] was “inactive”. For the same compound, the z-score [14, 21] was 0.342 (inactive), the z-score [14, 22] was -0.476 and the z-score [15] was 0.455 (inactive) and 1.9 (inactive).

In the case of N[C@@H](COP(=O)(O)O)C(=O)O, the inhibition [2] is reported as -1% (inactive), the fluorescence ratio (interference) [3] is reported as 1 (inactive) and the nuclear beta-catenin stimulation ([4]; at 10 µM) is reported as 0.6% (inactive). The nuclear beta-catenin stimulation ([4]; stimulation, at 2 µM) was 14.5%, the insulin secretion stimulation [5] was 2% (inactive) and the viability decrease [6] was -15.2% (inactive). For the same compound, the tube area decrease [7] was -20.7% (inactive), the GLP1 secretion stimulation [8] was -1% (inactive) and the inhibition of viability [9] was 0% (inactive). For the same compound, the viability decrease (inhibition) [10] was -26.4% (inactive), the viability decrease (inhibition) [11] was -5.8% (inactive) and the fold change [12, 17] was 1.04 (inactive) and 0.898 (inactive). The fold change [12, 18] was 1.02 and 0.718, the cell count [12, 19] was 10100 and 7700 and the cell count [12, 20] was 9680 and 8570. For the same compound, the outcome [13] was “inactive”, the remaining NAD [16] was 10 nM (inactive) and the z-score [15] was 0.485 (inactive).

For CSc1ccc(C(=O)c2[nH]c(=O)[nH]c2C)cc1, the inhibition [2] was 0% (inactive), the fluorescence ratio (interference) [3] was 1.1 (inactive) and the nuclear beta-catenin stimulation ([4]; at 10 µM) was 0.3% (inactive). The nuclear beta-catenin stimulation ([4]; stimulation, at 2 µM) was 0.1%, the insulin secretion stimulation [5] was 1.4% (inactive) and the viability decrease [6] was -6.3% (inactive). The tube area decrease [7] was -15.1% (inactive), the GLP1 secretion stimulation [8] was 0.1% (inactive) and the inhibition of viability [9] was -7% (inactive). For the same compound, the viability decrease (inhibition) [10] was 29% (inactive), the viability decrease (inhibition) [11] was 9.15% (inactive) and the fold change [12, 17] was 0.968 (inactive). For the same compound, the fold change [12, 18] was 1.32, the cell count [12, 19] was 8650 and the cell count [12, 20] was 8940. For the same compound, the outcome [13] was “inactive” and the z-score [15] was 0.31 (inactive).

With O=C(NCC1CN(c2ccc(N3CCOCC3=O)cc2)C(=O)O1)c1ccc(Cl)s1 (centres undefined) the nuclear beta-catenin stimulation ([4]; at 10 µM) was 1.8% (inactive), the nuclear beta-catenin stimulation ([4]; stimulation, at 2 µM) was -0.7% and the insulin secretion stimulation [5] was 0.5% (inactive). The viability decrease [6] was 55.9% (active), the tube area decrease [7] was -0.6% (inactive) and the GLP1 secretion stimulation [8] was -0.6% (inactive). For the same compound, the inhibition of viability [9] was 51.2% (active), the viability decrease (inhibition) [10] was -16% (inactive) and the viability decrease (inhibition) [11] was 9.9% (inactive). For the same compound, the fold change [12, 17] was 0.99 (inactive), the fold change [12, 18] was 0.417 and the cell count [12, 19] was 7630. For the same compound, the cell count [12, 20] was 7700, the z-score [14, 21] was -0.316 (inactive) and the z-score [14, 22] was -0.0771.

With CCNC(=O)N1CCN(CCCC(c2ccc(F)cc2)c2ccc(F)cc2)CC1 the inhibition [2] was -1% (inactive), the fluorescence ratio (interference) [3] was 1 (inactive) and the nuclear beta-catenin stimulation ([4]; at 10 µM) was 0.3% (inactive). The nuclear beta-catenin stimulation ([4]; stimulation, at 2 µM) was -1.1%, the insulin secretion stimulation [5] was 1.1% (inactive) and the viability decrease [6] was 50.7% (active). For the same compound, the tube area decrease [7] was 17.1% (inactive), the GLP1 secretion stimulation [8] was 7.1% (inactive) and the inhibition of viability [9] was 85.2% (active). The viability decrease (inhibition) [10] was 119% (active), the viability decrease (inhibition) [11] was 57.7% (active) and the fold change [12, 17] was 0.987 (inactive). The fold change [12, 18] was 1.62, the cell count [12, 19] was 6860 and the cell count [12, 20] was 6940. For the same compound, the outcome [13] was “inactive” and the z-score [15] was -1.42 (inactive).

In the case of O=S(=O)(O)Oc1ccc(C(c2ccc(OS(=O)(=O)O)cc2)c2ccccn2)cc1, the nuclear beta-catenin stimulation ([4]; at 10 µM) is reported as -1.8% (inactive), the nuclear beta-catenin stimulation ([4]; stimulation, at 2 µM) is reported as 1.7% and the insulin secretion stimulation [5] is reported as -1.2% (inactive). The viability decrease [6] was -2.3% (inactive), the tube area decrease [7] was 11.8% (inactive) and the GLP1 secretion stimulation [8] was 1.3% (inactive). For the same compound, the inhibition of viability [9] was -5.5% (inactive), the viability decrease (inhibition) [10] was -2.2% (inactive) and the viability decrease (inhibition) [11] was -5.9% (active). The fold change [12, 17] was 0.9 (inactive), the fold change [12, 18] was 1.41 and the cell count [12, 19] was 8720. For the same compound, the cell count [12, 20] was 9690, the z-score [14, 21] was -0.185 (inactive) and the z-score [14, 22] was -0.14.

With N[C@@H](CC(=O)O)C(=O)O the inhibition [2] was 0% (inactive), the fluorescence ratio (interference) [3] was 0.9 (inactive) and the nuclear beta-catenin stimulation ([4]; at 10 µM) was 0% (inactive). For the same compound, the nuclear beta-catenin stimulation ([4]; stimulation, at 2 µM) was -0.6%, the insulin secretion stimulation [5] was 1.3% (inactive) and the viability decrease [6] was 7.1% (inactive). For the same compound, the tube area decrease [7] was -11.9% (inactive), the GLP1 secretion stimulation [8] was -0.5% (inactive) and the inhibition of viability [9] was 1.9% (inactive). The viability decrease (inhibition) [10] was -18.5% (inactive), the viability decrease (inhibition) [11] was 1.6% (inactive) and the fold change [12, 17] was 1 (inactive). It also gave a fold change [12, 18] of 1.56, a cell count [12, 19] of 10800 and a cell count [12, 20] of 10700. The outcome [13] was “inactive”, the remaining NAD [16] was 10 nM (inactive) and the z-score [15] was 0.255 (inactive).
